Measured values taken from PubChem BioAssay AID1159580 (chemical genetic matrix, 2015).
Screen size: about 5,500 compounds; about 2,000 (36%) were called active. Inconclusive results (about 18%) are left out. Cut-off read from the data, not from the text of the source: active = normalized growth mostly below about 0.91 (no sharp cut-off); inconclusive = no clear call, values can overlap the other calls; inactive = mostly above about 0.92. The list shows a part of the results.

Assay: chemical genetic growth profiling, strain panel (AID 1159580);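 note: tested at 20 µM; growth read once vehicle control cultures reached saturation at 30 °C; 1 = growth at the plate median or of vehicle wells; lower values mean less growth of the strain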
Settings: S. cerevisiae deletion strains, growth OD
[1] = locus YAR019C, strain CDC15, hits give low values
[2] = locus YBL105C, strain PKC1, hits give low values
[3] = locus YBR135W, strain CKS1, hits give low values
[4] = locus YBR136W, strain MEC1, hits give low values
[5] = locus YBR160W, strain CDC28, hits give low values
[6] = locus YDL017W, strain CDC7, hits give low values
[7] = locus YDL028C, strain MPS1, hits give low values
[8] = locus YDL101C, strain DUN1, hits give low values
[9] = locus YDL108W, strain KIN28, hits give low values
[10] = locus YDL132W, strain cdc53, hits give low values
[11] = locus YDL214C, strain PRR2, hits give low values
[12] = locus YDR052C, strain DBF4, hits give low values
[13] = locus YDR054C, strain cdc34, hits give low values
[14] = locus YDR226W, strain ADK1, hits give low values
[15] = locus YDR477W, strain SNF1, hits give low values
[16] = locus YER123W, strain YCK3, hits give low values
[17] = locus YER133W, strain GLC7, hits give low values
[18] = locus YFL009W, strain cdc4, hits give low values
[19] = locus YFL029C, strain CAK1, hits give low values
[20] = locus YFR003C, strain YPI1, hits give low values
[21] = locus YFR019W, strain FAB1, hits give low values
[22] = locus YFR028C, strain CDC14, hits give low values
[23] = locus YGR040W, strain KSS1, hits give low values
[24] = locus YGR052W, strain FMP48, hits give low values
[25] = locus YGR092W, strain DBF2, hits give low values
[26] = locus YHR030C, strain SLT2, hits give low values
[27] = locus YHR079C, strain IRE1, hits give low values
[28] = locus YHR082C, strain KSP1, hits give low values
[29] = locus YHR205W, strain SCH9, hits give low values
[30] = locus YIL147C, strain SLN1, hits give low values
[31] = locus YJL095W, strain BCK1, hits give low values
[32] = locus YJL128C, strain PBS2, hits give low values
[33] = locus YJL157C, strain FAR1, hits give low values
[34] = locus YJR016C, strain ILV3, hits give low values
[35] = locus YJR066W, strain TOR1 (second series), hits give low values
[36] = locus YJR066W, strain TOR1, hits give low values
[37] = locus YKL048C, strain ELM1, hits give low values
[38] = locus YKL067W, strain YNK1, hits give low values
[39] = locus YKL101W, strain HSL1, hits give low values
[40] = locus YKL193C, strain SDS22, hits give low values
[41] = locus YKL203C, strain TOR2, hits give low values
[42] = locus YLR113W, strain HOG1, hits give low values
[43] = locus YLR133W, strain CKI1, hits give low values
[44] = locus YLR403W, strain SFP1, hits give low values
[45] = locus YML070W, strain DAK1, hits give low values
[46] = locus YMR001C, strain CDC5, hits give low values
[47] = locus YMR205C, strain PFK2 (second series), hits give low values
[48] = locus YMR277W, strain FCP1, hits give low values
[49] = locus YNL006W, strain LST8, hits give low values
[50] = locus YNL020C, strain ARK1, hits give low values
[51] = locus YNL161W, strain CBK1, hits give low values
[52] = locus YNL183C, strain NPR1, hits give low values
[53] = locus YNL207W, strain RIO2, hits give low values
[54] = locus YNL222W, strain SSU72, hits give low values
[55] = locus YNL307C, strain MCK1 (second series), hits give low values
[56] = locus YOL078W, strain AVO1, hits give low values
[57] = locus YOL136C, strain PFK27, hits give low values
[58] = locus YOR061W, strain CKA2, hits give low values
[59] = locus YOR119C, strain RIO1, hits give low values
[60] = locus YOR231W, strain MKK1, hits give low values
[61] = locus YOR329C, strain SCD5, hits give low values
[62] = locus YPL031C, strain PHO85, hits give low values
[63] = locus YPL153C, strain RAD53, hits give low values
[64] = locus YPL204W, strain HRR25, hits give low values
[65] = locus YPL209C, strain IPL1, hits give low values
[66] = locus YPL256C, strain CLN2, hits give low values
[67] = locus YPR025C, strain CCL1, hits give low values
[68] = locus YPR106W, strain ISR1, hits give low values
[69] = locus YPR111W, strain DBF20, hits give low values
[70] = strain NNK1, hits give low values
[71] = strain TSCII, hits give low values

Measured: normalized growth

CCCCN(C)C(=O)c1cc([N+](=O)[O-])cc2c1-c1ccc([N+](=O)[O-])cc1C2=C(C#N)C#N
inactive: [1] 0.984 | [2] 0.988 | [3] 0.985 | [4] 0.977 | [5] 0.979 | [6] 0.985 | [7] 0.976 | [8] 0.98 | [9] 0.974 | [10] 0.969 | [11] 0.983 | [12] 0.975 | [13] 0.98 | [14] 0.994 | [15] 0.972 | [16] 0.942 | [17] 0.984 | [18] 0.983 | [19] 0.98 | [20] 0.984 | [21] 0.961 | [22] 0.98 | [23] 0.978 | [24] 0.953 | [25] 0.944 | [26] 0.968 | [27] 0.957 | [28] 1.04 | [29] 0.976 | [30] 0.982 | [31] 0.868 | [32] 0.959 | [33] 0.988 | [34] 0.973 | [35] 0.971 | [36] 0.973 | [37] 0.98 | [38] 0.971 | [39] 0.951 | [40] 0.977 | [41] 1.01 | [42] 0.871 | [43] 0.99 | [44] 0.966 | [45] 0.94 | [46] 0.977 | [47] 0.985 | [48] 0.976 | [49] 0.983 | [50] 0.985 | [51] 0.983 | [52] 0.968 | [53] 0.979 | [54] 0.978 | [55] 0.907 | [56] 0.968 | [57] 0.941 | [58] 0.971 | [59] 1.03 | [60] 0.876 | [61] 0.99 | [62] 0.967 | [63] 0.986 | [64] 0.958 | [65] 0.986 | [66] 0.968 | [67] 0.982 | [68] 0.985 | [69] 0.993 | [70] 0.994 | [71] 0.98

CC(=O)ON=C1c2cc([N+](=O)[O-])ccc2-c2ccc([N+](=O)[O-])cc21
active: [25] 0.426 | [26] 0.788 | [42] 0.789
inactive: [1] 0.948 | [2] 0.942 | [3] 0.949 | [4] 0.939 | [5] 0.955 | [6] 0.954 | [7] 0.933 | [8] 0.963 | [9] 0.937 | [10] 0.971 | [11] 0.85 | [12] 0.953 | [13] 0.942 | [14] 0.983 | [15] 0.729 | [16] 0.793 | [17] 0.867 | [18] 0.966 | [19] 0.948 | [20] 0.935 | [21] 0.933 | [22] 0.963 | [23] 0.702 | [24] 0.793 | [27] 0.825 | [28] 0.796 | [29] 0.858 | [30] 0.93 | [31] 0.778 | [32] 0.917 | [33] 0.835 | [34] 0.939 | [35] 0.682 | [36] 0.76 | [37] 0.892 | [38] 0.864 | [39] 0.761 | [40] 0.945 | [41] 0.843 | [43] 0.879 | [44] 0.776 | [45] 0.852 | [46] 0.942 | [47] 0.865 | [48] 0.936 | [49] 0.953 | [50] 0.836 | [51] 0.952 | [52] 0.745 | [53] 0.93 | [54] 0.939 | [55] 0.691 | [56] 0.95 | [57] 0.866 | [58] 0.751 | [59] 0.817 | [60] 0.848 | [61] 0.942 | [62] 0.701 | [63] 0.724 | [64] 0.749 | [65] 0.948 | [66] 0.891 | [67] 0.947 | [68] 0.964 | [69] 0.957 | [70] 0.944 | [71] 0.943
